From PubChem BioAssay (EPA / NIEHS) come the findings set out here.

Several values for one entry are separate records, joined by “and”; a condition that tells them apart may be missing. Equal entries are not always repeated. Results filed as inconclusive are left out. Some compounds were tested as several samples or in several runs, with calls that do not always agree. Activity calls are given as the source filed them. The calls were made as follows, unless noted: active = hit-call score of the fitted dose curve at least 0.9, where 1 is the maximum; inactive = score below 0.9.

Assay [1] has as its target human Peroxisome Proliferator-activated Receptor alpha (PPARa), PPARA (gene 5465) (UniProt Q07869). The assay can be described thus: ATG_PPARa_TRANS: Attagene TRANS-FACTORIAL HepG2 Assay for human Peroxisome Proliferator-activated Receptor alpha (PPARa) (AID 2283001; active = hit-call score of the fitted dose curve at least 0.9, where 1 is the maximum). In outline: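 Exposure: 24 h, transiently transfected HepG2 cells. Endpoint: GAL4-UAS reporter mRNA, RT-PCR with capillary electrophoresis fluorescence. Baseline: DMSO; increases fitted.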

Assay [2] concerns the target human Peroxisome Proliferator-activated Receptor delta (PPARd), PPARD (gene 5467) (UniProt Q03181). The assay can be described thus: ATG_PPARd_TRANS: Attagene TRANS-FACTORIAL HepG2 Assay for human Peroxisome Proliferator-activated Receptor delta (PPARd) (AID 2283002; active = hit-call score of the fitted dose curve at least 0.9, where 1 is the maximum). In outline:
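Measured quantity: GAL4-UAS reporter transcript induction in HepG2 after 24 h chemical dosing, with NR-Gal4 chimeras supplied by transient transfection. Detection by RT-PCR and capillary electrophoresis; upward fit against DMSO.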

Read-out in assay [3]: Intercellular Adhesion Molecule 1 (ICAM1), ICAM1 (gene 3383)
Put plainly: BSK_3C_ICAM1: BioMAP Diversity Plus: 3C Assay for Intercellular Adhesion Molecule 1 (ICAM1) Biomarker Activity (AID 2283003). As to conditions: primary human endothelial cells (HUVEC); actives raise or lower the signal. In outline:
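Using DMSO as baseline, bidirectional curve fitting was applied to ICAM-1 ELISA signals from HUVEC in the 3C system, measured 24 h after compound addition.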

The nature of assay [4]: BSK_3C_Proliferation: Cell Proliferation Assessment in the BioMAP Diversity Plus: 3C Assay (AID 2283006).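 As to AC50: potency may reflect either rise or fall in cell number versus DMSO.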 As to conditions: primary human endothelial cells (HUVEC). In outline:
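Measured here: sulforhodamine B (0.1%) staining of TCA-fixed sub-confluent umbilical vein endothelial cultures 48 h post-dosing, absorbance 560 nm. DMSO served as negative control and baseline; both signal gain and loss were modelled.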

Assay [5] addresses human RAR-related Orphan Receptor gamma (RORg), RORC (gene 6097) (UniProt P51449). Put plainly: ATG_RORg_TRANS: Attagene TRANS-FACTORIAL HepG2 Assay for human RAR-related Orphan Receptor gamma (RORg) (AID 2283011; active = hit-call score of the fitted dose curve at least 0.9, where 1 is the maximum). A digest of the protocol:
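Readout: reporter transcript induction (RT-PCR, fluorescent primer extension, capillary electrophoresis) after 24 h compound exposure of transiently transfected HepG2 cells carrying a RORg-Gal4 chimera and GAL4-UAS reporters; DMSO served as baseline, with increasing signal fitted.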

The target of assay [6] is Retinoic acid receptor RXR-alpha (Homo sapiens) (UniProt P19793). The assay can be described thus: ATG_RXRa_TRANS: Attagene TRANS-FACTORIAL HepG2 Assay for human Retinoid X Receptor alpha (RXRa) (AID 2283012; active = hit-call score of the fitted dose curve at least 0.9, where 1 is the maximum). A digest of the protocol: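 Chimeric NR-GAL4 trans-activation in HepG2, 24 h treatment; reporter transcripts quantified by fluorescence on capillary electrophoresis, analysed for upward change from DMSO.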
Chain of Retinoic acid receptor RXR-alpha (Homo sapiens) (P19793 whole entry, looked up, the tested form may be a part): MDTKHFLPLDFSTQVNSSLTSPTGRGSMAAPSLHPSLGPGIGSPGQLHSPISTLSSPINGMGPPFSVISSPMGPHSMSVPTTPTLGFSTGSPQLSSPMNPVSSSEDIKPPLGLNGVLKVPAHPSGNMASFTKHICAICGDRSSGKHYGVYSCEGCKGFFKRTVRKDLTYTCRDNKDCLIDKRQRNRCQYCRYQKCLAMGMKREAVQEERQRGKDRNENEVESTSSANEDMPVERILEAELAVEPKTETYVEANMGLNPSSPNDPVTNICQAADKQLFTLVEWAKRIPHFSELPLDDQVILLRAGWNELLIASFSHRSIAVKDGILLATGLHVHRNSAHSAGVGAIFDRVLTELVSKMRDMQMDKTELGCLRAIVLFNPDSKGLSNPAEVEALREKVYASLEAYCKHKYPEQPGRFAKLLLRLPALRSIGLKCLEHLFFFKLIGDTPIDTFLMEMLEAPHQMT

The target of assay [7] is human Retinoid X Receptor beta (RXRb), RXRB (gene 6257) (UniProt P28702). The assay can be described thus: ATG_RXRb_TRANS: Attagene TRANS-FACTORIAL HepG2 Assay for human Retinoid X Receptor beta (RXRb) (AID 2283013; active = hit-call score of the fitted dose curve at least 0.9, where 1 is the maximum). In outline:
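After a 24 h incubation with test chemical, transfected HepG2 cells carrying NR-Gal4 fusions and GAL4-UAS reporter transcription units yield RNA whose reporter cDNA is FAM-labelled, HpaI-cut and sized by capillary electrophoresis; increases over DMSO are scored.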

For assay [8], the target named is human Thyroid Receptor alpha (THRa1), THRA (gene 7067) (UniProt P10827). The assay can be described thus: ATG_THRa1_TRANS: Attagene TRANS-FACTORIAL HepG2 Assay for human Thyroid Receptor alpha (THRa1) (AID 2283014; active = hit-call score of the fitted dose curve at least 0.9, where 1 is the maximum). A digest of the protocol:
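HepG2 cells transiently transfected with multiplexed GAL4-UAS reporter units for exogenous chimeric THRa1-Gal4; reporter mRNA measured 24 h after dosing by RT-PCR, 6-FAM labelling, HpaI digestion and capillary electrophoresis. Gain-of-signal fitted versus DMSO baseline.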

Read-out in assay [9]: E-selectin (Homo sapiens) (UniProt P16581)
Put plainly: BSK_3C_Eselectin: BioMAP Diversity Plus: 3C Assay for Eselectin Biomarker Activity (AID 2283015).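 As to outcome: cell surface E-selectin protein quantified by ELISA 24 h after dosing.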 As to conditions: primary human endothelial cells (HUVEC); actives raise or lower the signal. A digest of the protocol:
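Primary human umbilical vein endothelial cells (3C system) were dosed with chemical and cell-surface E-selectin measured by ELISA 24 h later. Bidirectional curve fitting used DMSO as negative control and baseline.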

Read-out in assay [10]: Interleukin-1 alpha (IL1a), IL1A (gene 3552)
Put plainly: BSK_BE3C_IL1a: BioMAP Diversity Plus: BE3C Assay for Interleukin-1 alpha (IL1a) Biomarker Activity (AID 2283016). The conditions noted are these: primary human bronchial epithelial cells; actives raise or lower the signal. A digest of the protocol: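 Measured in human lung primary bronchial epithelial cells: IL-1a by ELISA at 24 h after dosing, with bidirectional fitting against DMSO.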

Read-out in assay [11]: Monocyte Chemoattractant Protein-1 (MCP1), CCL2 (gene 6347)
The assay can be described thus: BSK_3C_MCP1: BioMAP Diversity Plus: 3C Assay for Monocyte Chemoattractant Protein-1 (MCP1) Biomarker Activity (AID 2283017). As to conditions: primary human endothelial cells (HUVEC); actives raise or lower the signal. In outline:
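Primary human umbilical vein endothelial cells (3C system) were exposed to test chemical for 24 h, after which MCP-1 was quantified by ELISA. Activity was fitted bidirectionally against DMSO as negative control and baseline.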

Read-out in assay [12]: Monocyte Chemoattractant Protein-1 (MCP1), CCL2 (gene 6347)
The assay can be described thus: BSK_4H_MCP1: BioMAP Diversity Plus: 4H Assay for Monocyte Chemoattractant Protein-1 (MCP1) Biomarker Activity (AID 2283018). The conditions noted are these: primary human endothelial cells (HUVEC); actives raise or lower the signal. In outline: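 Primary human umbilical vein endothelium is exposed to chemical for 24 h before MCP-1 is assayed by ELISA. Concentration-response fitted bidirectionally relative to DMSO.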

Read-out in assay [13]: Human Leukocyte Antigen - DR isotype (HLADR), HLA-DRA (gene 3122)
Put plainly: BSK_3C_HLADR: BioMAP Diversity Plus: 3C Assay for Human Leukocyte Antigen - DR isotype (HLADR) Biomarker Activity (AID 2283019).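 As to outcome: ELISA of cell-surface HLA-DR on HUVEC 24 h after dosing.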 The conditions noted are these: primary human endothelial cells (HUVEC); actives raise or lower the signal. In outline:
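Primary human umbilical vein endothelial cells (3C system) were dosed with compound and cell-surface HLA-DR was quantified by ELISA at 24 h. Activity was fitted bidirectionally against DMSO as negative control and baseline.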

Read-out in assay [14]: Interleukin-8 (IL8), CXCL8 (gene 3576)
The assay can be described thus: BSK_3C_IL8: BioMAP Diversity Plus: 3C Assay for Interleukin-8 (IL8) Biomarker Activity (AID 2283020). The conditions noted are these: primary human endothelial cells (HUVEC); actives raise or lower the signal. A digest of the protocol: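 Using DMSO-treated wells as the baseline, bidirectional curve fitting was applied to ELISA-measured IL-8 from human umbilical vein endothelial cultures sampled 24 h after compound addition.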

Read-out in assay [15]: Monokine induced gamma interferon (MIG), CXCL9 (gene 4283)
Put plainly: BSK_3C_MIG: BioMAP Diversity Plus: 3C Assay for Monokine induced gamma interferon (MIG) Biomarker Activity (AID 2283021).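 As to AC50: MIG protein level measured by immunoassay in the treated endothelial cultures.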 As to conditions: primary human endothelial cells (HUVEC); actives raise or lower the signal. A digest of the protocol:
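ELISA-measured MIG in dosed HUVEC 3C cultures at 24 h, analysed by bidirectional fitting with DMSO defining baseline activity.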

Assay [16] concerns the target Peroxisome proliferator-activated receptor gamma (Homo sapiens) (UniProt P37231). Put plainly: ATG_PPARg_TRANS: Attagene TRANS-FACTORIAL HepG2 Assay for human Peroxisome Proliferator-activated Receptor-gamma (PPARg) (AID 2283007; active = hit-call score of the fitted dose curve at least 0.9, where 1 is the maximum). A digest of the protocol: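 A TRANS-format multiplexed reporter assay measures activity of an exogenous chimeric NR-Gal4 protein in HepG2 cells. After 24 h of chemical exposure, reporter transcripts are amplified, fluorescently labelled and sized by capillary electrophoresis, with gain of signal scored against DMSO.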

In assay [17] the target is human Retinoic Acid Receptor beta (RARb), RARB (gene 5915) (UniProt P10826). Put plainly: ATG_RARb_TRANS: Attagene TRANS-FACTORIAL HepG2 Assay for human Retinoic Acid Receptor beta (AID 2283004; active = hit-call score of the fitted dose curve at least 0.9, where 1 is the maximum). In outline: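 HepG2 cells transiently transfected with multiplexed GAL4-UAS reporter units expressing chimeric NR–Gal4 fusions; 24 h compound exposure. Reporter mRNA quantified by RT-PCR, 6-FAM labelling, HpaI digestion and capillary electrophoresis; gain-of-signal fitted against DMSO baseline.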

For assay [18], the target named is Nuclear receptor subfamily 1 group I member 2 (Homo sapiens) (UniProt O75469). The assay can be described thus: ATG_PXR_TRANS: Attagene TRANS-FACTORIAL HepG2 Assay for human Pregnane X Receptor (PXR) (AID 2283008; active = hit-call score of the fitted dose curve at least 0.9, where 1 is the maximum). In outline: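 Transient HepG2 transfectants carrying multiplexed reporter transcription units; PXR activity read through a Gal4 chimera. 24 h exposure. RT-PCR/CE fluorescence; upward curve fit referenced to DMSO.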
Chain of Nuclear receptor subfamily 1 group I member 2 (Homo sapiens) (O75469 whole entry, looked up, the tested form may be a part): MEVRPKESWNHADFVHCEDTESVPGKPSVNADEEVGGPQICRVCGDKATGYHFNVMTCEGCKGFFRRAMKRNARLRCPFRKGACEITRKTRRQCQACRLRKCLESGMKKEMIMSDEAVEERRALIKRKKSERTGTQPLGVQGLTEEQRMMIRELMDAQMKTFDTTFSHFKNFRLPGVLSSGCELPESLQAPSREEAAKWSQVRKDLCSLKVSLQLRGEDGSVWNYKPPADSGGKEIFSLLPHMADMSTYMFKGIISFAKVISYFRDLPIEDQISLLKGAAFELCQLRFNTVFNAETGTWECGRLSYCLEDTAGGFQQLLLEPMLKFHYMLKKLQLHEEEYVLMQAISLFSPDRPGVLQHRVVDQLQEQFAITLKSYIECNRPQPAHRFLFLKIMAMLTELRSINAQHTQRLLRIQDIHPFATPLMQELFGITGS

In assay [19] the target is human Retinoic Acid Receptor gamma (RARg), RARG (gene 5916) (UniProt P13631). Put plainly: ATG_RARg_TRANS: Attagene TRANS-FACTORIAL HepG2 Assay for human Retinoic Acid Receptor gamma (RARg) (AID 2283009; active = hit-call score of the fitted dose curve at least 0.9, where 1 is the maximum). In outline: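 Gain-of-signal relative to DMSO is reported from fluorescent capillary electrophoresis of RT-PCR reporter products. These came from HepG2 cells expressing transfected RARg-GAL4 chimeras with UAS reporters, harvested 24 h after dosing.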
Chain of human Retinoic Acid Receptor gamma (RARg), RARG (gene 5916) (P13631 whole entry, looked up, the tested form may be a part): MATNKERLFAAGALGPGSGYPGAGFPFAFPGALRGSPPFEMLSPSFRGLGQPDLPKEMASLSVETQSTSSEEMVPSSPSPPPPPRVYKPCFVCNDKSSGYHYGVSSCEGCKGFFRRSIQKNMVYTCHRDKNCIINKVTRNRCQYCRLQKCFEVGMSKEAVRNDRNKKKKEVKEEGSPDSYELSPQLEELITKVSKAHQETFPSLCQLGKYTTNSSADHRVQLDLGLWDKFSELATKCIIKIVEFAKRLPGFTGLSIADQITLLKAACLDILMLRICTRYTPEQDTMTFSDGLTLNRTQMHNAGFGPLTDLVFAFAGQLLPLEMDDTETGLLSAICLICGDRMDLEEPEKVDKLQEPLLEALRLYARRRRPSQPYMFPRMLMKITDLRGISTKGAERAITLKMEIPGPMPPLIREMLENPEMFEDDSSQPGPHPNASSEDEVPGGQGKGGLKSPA

Chain of Peroxisome proliferator-activated receptor gamma (Homo sapiens) (P37231 whole entry, looked up, the tested form may be a part): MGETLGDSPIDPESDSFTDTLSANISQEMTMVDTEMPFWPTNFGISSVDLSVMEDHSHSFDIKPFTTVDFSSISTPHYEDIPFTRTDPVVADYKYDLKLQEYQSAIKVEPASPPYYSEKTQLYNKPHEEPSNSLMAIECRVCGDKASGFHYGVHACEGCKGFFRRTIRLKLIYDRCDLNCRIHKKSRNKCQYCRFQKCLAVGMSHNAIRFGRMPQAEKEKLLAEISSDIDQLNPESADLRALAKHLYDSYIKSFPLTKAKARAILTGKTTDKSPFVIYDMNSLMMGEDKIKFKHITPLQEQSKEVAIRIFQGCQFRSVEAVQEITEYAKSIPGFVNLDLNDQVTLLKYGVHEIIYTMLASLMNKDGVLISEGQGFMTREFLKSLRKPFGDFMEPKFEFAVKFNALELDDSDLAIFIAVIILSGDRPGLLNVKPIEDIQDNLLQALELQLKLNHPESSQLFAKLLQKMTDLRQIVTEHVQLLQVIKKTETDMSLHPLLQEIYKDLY
Chain of E-selectin (Homo sapiens) (P16581 whole entry, looked up): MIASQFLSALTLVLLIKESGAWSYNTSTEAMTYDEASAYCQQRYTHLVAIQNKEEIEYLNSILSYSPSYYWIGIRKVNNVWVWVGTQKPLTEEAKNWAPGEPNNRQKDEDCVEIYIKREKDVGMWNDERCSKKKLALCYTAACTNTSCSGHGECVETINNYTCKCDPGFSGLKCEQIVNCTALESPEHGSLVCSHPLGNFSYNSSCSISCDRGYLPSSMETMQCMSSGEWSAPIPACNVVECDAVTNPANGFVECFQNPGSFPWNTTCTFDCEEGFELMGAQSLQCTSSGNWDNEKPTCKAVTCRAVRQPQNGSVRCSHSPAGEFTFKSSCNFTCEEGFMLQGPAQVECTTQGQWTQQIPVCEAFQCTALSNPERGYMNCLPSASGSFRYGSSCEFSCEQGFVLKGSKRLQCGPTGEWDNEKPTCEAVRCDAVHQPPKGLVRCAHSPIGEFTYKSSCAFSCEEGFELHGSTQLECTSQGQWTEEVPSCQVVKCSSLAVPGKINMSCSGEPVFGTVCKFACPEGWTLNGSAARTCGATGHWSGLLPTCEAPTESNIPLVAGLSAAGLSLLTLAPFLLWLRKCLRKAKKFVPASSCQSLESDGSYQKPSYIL
Chain of human Peroxisome Proliferator-activated Receptor alpha (PPARa), PPARA (gene 5465) (Q07869 whole entry, looked up, the tested form may be a part): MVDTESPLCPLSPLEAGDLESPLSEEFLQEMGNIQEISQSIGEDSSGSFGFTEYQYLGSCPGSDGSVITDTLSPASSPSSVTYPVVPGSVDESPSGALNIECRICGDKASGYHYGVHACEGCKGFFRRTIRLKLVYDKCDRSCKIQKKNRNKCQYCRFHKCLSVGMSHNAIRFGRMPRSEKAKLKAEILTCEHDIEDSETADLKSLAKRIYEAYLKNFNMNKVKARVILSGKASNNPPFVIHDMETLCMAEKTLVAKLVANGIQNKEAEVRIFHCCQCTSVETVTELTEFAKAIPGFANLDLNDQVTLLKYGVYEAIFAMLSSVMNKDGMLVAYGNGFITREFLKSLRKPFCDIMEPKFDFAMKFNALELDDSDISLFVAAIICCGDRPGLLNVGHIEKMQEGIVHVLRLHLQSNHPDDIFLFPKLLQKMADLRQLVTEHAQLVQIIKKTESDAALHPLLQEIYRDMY
Chain of human Retinoid X Receptor beta (RXRb), RXRB (gene 6257) (P28702 whole entry, looked up, the tested form may be a part): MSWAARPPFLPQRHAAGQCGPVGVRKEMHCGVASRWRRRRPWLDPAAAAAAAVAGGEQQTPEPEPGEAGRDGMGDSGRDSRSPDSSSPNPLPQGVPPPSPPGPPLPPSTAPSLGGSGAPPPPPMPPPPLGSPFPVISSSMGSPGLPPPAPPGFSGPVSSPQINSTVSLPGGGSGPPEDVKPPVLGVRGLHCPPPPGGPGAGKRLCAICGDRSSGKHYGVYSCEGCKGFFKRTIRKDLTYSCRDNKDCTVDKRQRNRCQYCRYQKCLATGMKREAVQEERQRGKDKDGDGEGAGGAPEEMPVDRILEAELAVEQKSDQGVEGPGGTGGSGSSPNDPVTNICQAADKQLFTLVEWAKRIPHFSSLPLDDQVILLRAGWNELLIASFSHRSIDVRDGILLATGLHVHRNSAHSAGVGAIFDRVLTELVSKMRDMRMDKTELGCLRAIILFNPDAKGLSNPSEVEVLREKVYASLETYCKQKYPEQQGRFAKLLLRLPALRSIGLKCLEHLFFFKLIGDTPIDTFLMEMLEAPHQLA
Chain of human Peroxisome Proliferator-activated Receptor delta (PPARd), PPARD (gene 5467) (Q03181 whole entry, looked up, the tested form may be a part): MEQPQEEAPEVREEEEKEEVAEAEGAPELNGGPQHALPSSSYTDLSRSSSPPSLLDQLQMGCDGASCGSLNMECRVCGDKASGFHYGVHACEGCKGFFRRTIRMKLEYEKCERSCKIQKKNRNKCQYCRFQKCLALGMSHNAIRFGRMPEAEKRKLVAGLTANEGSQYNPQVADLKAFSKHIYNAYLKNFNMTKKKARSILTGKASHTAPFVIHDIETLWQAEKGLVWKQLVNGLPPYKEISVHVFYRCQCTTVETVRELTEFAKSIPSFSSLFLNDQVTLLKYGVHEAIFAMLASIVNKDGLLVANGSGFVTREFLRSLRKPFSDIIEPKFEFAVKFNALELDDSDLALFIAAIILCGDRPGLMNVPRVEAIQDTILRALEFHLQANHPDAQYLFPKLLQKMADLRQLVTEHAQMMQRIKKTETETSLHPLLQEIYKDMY
Chain of human RAR-related Orphan Receptor gamma (RORg), RORC (gene 6097) (P51449 whole entry, looked up, the tested form may be a part): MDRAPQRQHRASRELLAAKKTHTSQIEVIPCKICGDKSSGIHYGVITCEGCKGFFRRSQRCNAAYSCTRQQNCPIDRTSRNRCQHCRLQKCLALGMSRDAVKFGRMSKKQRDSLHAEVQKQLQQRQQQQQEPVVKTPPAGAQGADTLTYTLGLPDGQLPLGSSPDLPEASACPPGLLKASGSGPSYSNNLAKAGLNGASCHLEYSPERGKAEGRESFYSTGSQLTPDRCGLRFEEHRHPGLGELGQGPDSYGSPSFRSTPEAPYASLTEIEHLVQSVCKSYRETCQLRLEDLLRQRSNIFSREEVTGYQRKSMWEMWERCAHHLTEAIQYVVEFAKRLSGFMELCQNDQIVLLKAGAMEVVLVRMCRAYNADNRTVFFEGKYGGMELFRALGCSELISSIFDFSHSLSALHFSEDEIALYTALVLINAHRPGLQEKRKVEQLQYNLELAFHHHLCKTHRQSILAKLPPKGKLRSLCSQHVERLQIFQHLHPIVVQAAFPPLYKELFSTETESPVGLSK
Chain of human Thyroid Receptor alpha (THRa1), THRA (gene 7067) (P10827 whole entry, looked up, the tested form may be a part): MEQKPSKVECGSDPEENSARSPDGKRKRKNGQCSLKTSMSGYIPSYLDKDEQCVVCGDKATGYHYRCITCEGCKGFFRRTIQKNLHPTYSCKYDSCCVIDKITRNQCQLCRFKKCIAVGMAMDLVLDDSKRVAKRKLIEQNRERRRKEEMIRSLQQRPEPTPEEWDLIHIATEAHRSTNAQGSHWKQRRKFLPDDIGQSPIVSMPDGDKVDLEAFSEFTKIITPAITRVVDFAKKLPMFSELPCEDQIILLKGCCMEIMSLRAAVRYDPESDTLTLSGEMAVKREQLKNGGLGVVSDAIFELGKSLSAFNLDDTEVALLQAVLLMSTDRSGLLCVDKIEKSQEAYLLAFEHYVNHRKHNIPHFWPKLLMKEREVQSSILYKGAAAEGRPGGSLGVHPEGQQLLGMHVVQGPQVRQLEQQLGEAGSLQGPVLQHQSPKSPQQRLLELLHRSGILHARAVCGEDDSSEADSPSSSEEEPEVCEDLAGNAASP

As to `OCCC(F)(F)C(F)(F)C(F)(F)C(F)(F)C(F)(F)C(F)(F)C(F)(F)C(F)(F)F`, the call in [1], in assay [2], in assay [3], in [5], in [6] and in [7] was inactive. For the same compound, the call in assay [8], in [9], in assay [10], in assay [11], in [12] and in assay [14] was inactive. Moreover, the result in assay [15] was inactive. Also, the AC50 (usually the midpoint of the concentration-response curve, whichever way the signal moves) in [3] was 40.5 µM (active) and 15.1 µM (active); in [4] it was 12.7 µM (active) and 17.4 µM (active) and 19.9 µM (active); in assay [9] it was 30 µM (active); in [10], 18.2 µM (active) and 18.6 µM (active); in assay [11] it was 42.5 µM (active) and 24.3 µM (active); in [12] it was 43.6 µM (active). Besides, the AC50 in [13] was 20 µM (active) and 27.8 µM (active) and 30 µM (active); in assay [14], 48.2 µM (active); in [15] it was 48.6 µM (active).

As for `Cc1ccc(S(=O)(=O)O)c(C)c1`, the call in assay [1], in assay [2], in assay [16], in assay [5], in [6] and in assay [7] was inactive. Besides, the AC50 in assay [7] is 58.6 µM (active).

Regarding `NC(=O)N(O)[C@@H]1C=C[C@H](Oc2cccc(Oc3ccc(F)cc3)c2)C1`, the outcome in assay [1], in assay [2], in assay [3], in assay [17], in assay [19] and in assay [7] was inactive. Also, the result in [9], in [10], in [11], in assay [12], in [13] and in assay [14] was inactive. Besides, the result in [15] was inactive. For the same compound, the AC50 was 9.97 µM (active) in [4], 10.1 µM (active) in assay [16] and 7.33 µM (active) in assay [18].

On to `O=[N+]([O-])c1ccc(O)cc1`, for which the compound was classed as inactive in assay [1], in assay [2], in [3], in [4], in [16] and in assay [9]. Also, the outcome in assay [10], in assay [11], in assay [12], in assay [13], in assay [14] and in assay [15] was inactive.
